Source: PubChem BioAssay
This is one part of a sample in which hits are shown more often than they occur.
Cruzain Triton: qHTS Assay for Promiscuous and Specific Inhibitors of Cruzain (with detergent); Cruzipain (Trypanosoma cruzi), P25779; 200,000 tested, 0.43% active; Potency, µM, without a hit: max response, negative = inhibition, most hits filed as inhibitors; AID 1478, 2009; purified cruzain, Z-FR-AMC fluorescence, 0.01% Triton;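 further: potency means the concentration at half of the fitted maximal effect; plate controls were neutral wells for no effect and buffer without enzyme for full effect; nearly all actives have a fitted effect of over 40% in size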
Target sequence (P25779 123-467 limits assumed): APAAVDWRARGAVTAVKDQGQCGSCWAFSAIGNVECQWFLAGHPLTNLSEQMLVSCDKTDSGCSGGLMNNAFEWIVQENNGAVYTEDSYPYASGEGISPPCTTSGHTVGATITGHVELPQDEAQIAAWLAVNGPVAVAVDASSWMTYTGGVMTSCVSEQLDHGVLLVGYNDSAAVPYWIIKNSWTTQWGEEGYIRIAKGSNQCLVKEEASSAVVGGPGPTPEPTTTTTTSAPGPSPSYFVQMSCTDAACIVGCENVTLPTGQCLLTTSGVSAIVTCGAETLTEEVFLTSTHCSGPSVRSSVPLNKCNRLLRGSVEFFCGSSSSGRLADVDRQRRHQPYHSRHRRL
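Cruzain (1.5 nM) preincubated 15 min at RT with compound in 100 mM sodium acetate pH 5.5, 5 mM DTT, 0.01% Triton X-100. Reaction started with 2 uM Z-FR-AMC; AMC fluorescence (ex 360/em 450 nm) change over 60 s gave rate.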
Cruzain noTriton: qHTS Assay for Promiscuous and Specific Inhibitors of Cruzain (without detergent); 200,000 tested, 2.3% active; AID 1476, 2009; Potency, µM, without a hit: max response, negative = inhibition, most hits filed as inhibitors; purified cruzain, Z-FR-AMC fluorescence, no detergent; Cruzipain (Trypanosoma cruzi), P25779;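 further: potency means the concentration at half of the fitted maximal effect; plate controls were enzyme without inhibitor for no effect and buffer without enzyme for full effect; nearly all actives have a fitted effect of over 40% in size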
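Purified cruzain at 1.5 nM, pre-incubated 15 min with compound at room temperature in 100 mM sodium acetate pH 5.5, 5 mM DTT, 0.00005% Triton X-100. Reaction started with 2 uM Z-FR-AMC; AMC fluorescence increase over 60 s gives rate.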
NS1 inh: qHTS Assay for Inhibitors of Influenza NS1 Protein Function | Potency, µM (titrated, usually from 46.1 µM), for the others: at the top dose activity, positive = more growth | 270,000 tested, 0.4% active; calls by dose curve; further: potency means the concentration at half of the fitted maximal effect; actives are rising curves; nearly all actives have a fitted effect of over 50% in size
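Recovery from NS1-induced slow growth read by OD600 in budding yeast switched to galactose assay medium (pH 6.0, -URA) at 1:100 dilution. Compound 23 nl per well; the matching strain lacking NS1 serves as control.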
Flu NS1 inh: Assay for Inhibitors of Influenza NS1 Protein Function: Hit Validation; 1,400 tested, under 10 active; AID 492980, 2010; activity change, negative = inhibition, % at 32.9 µM; shares compounds with NS1 inh; influenza NS1 function cell assay, 15-point titration; calls by dose curve; further: 0% is about no effect
Active calls of the source: *; ? = inconclusive; · = no result given. Unless noted, the call rests on the fitted dose curve; in most records, active means well fitted curve in the direction sought with a large enough effect; inconclusive means small, poorly fitted or top-dose-only effect, or another doubt; inactive means no such curve, though single readings can be large; an effect the other way counts as inactive or inconclusive.

SMILES | Cruzain Triton | Cruzain noTriton | NS1 inh | Flu NS1 inh
COC(=O)c1c(NC(=O)c2cc(=O)c3ccc(C)c(C)c3o2)sc2c1CCCC2 | -1% | -9% | · | ·
Nc1cc(N)nc(SCC(=O)Nc2ccc3c(c2)OCCCO3)n1 | 3% | 6% | 1.8µM* | 8
COc1nc(N2CCCCCC2)nc(N2CCCCCC2)n1 | -1% | -1% | -3% | ·
CC(=O)c1ccc(NC(=O)c2cc3sccc3n2Cc2ccc(Cl)cc2)cc1 | -4% | ? | · | ·
Oc1cc(Cl)cc(Cl)c1 | -2% | -9% | · | ·
OCC(O)C(O)C(O)C(O)C(O)CO (configuration not stated) | 3% | 2% | · | ·
CCC(=O)Nc1ccc(Cl)c(NC(=S)NC(=O)c2cc3ccccc3o2)c1 | -5% | ? | ? | 5
Cn1ccnc1C[C@@](C)(O)c1ccccc1 | 6% | 1% | -3% | ·
FC(F)(F)c1ccc(-c2noc(-c3ccccc3)c2I)cc1 | -3% | ? | · | ·
NC(=O)c1ccc(-n2nnnc2SCC(=O)Nc2ccccc2)cc1 | · | · | 14% | ·
Cc1ccc(/C=N/N2CCN(Cc3ccccc3)CC2)s1 | 2% | 5% | ? | ·
COCCN1CCn2c(nc3cc(NC(=O)Cn4nc(C)c5ccccc5c4=O)ccc32)C1 | · | · | ? | 7
COc1ccc2oc(=O)c(-c3nnc(-c4ccc(C)cc4)o3)cc2c1 | 11% | -7% | · | ·
CCCCn1c(C)cc2cc(O)ccc21 | 2% | ? | 10µM* | ?
C=CC(=O)OCCCCCCOC(=O)C=C | 3% | 5% | · | ·
Cc1nnc(NC(=O)C2c3ccccc3Oc3ccccc32)s1 | -5% | 8% | -6% | ·
O=C(CN1CCc2ccccc2C1)NCc1ccco1 | -1% | -8% | ? | 4
Cc1ccc(C)c(N2CCN(C(=O)CN3C(=O)CSc4c3c(C)nn4-c3ccccc3)CC2)c1 | -2% | -8% | · | ·
N#CCBr | 5% | -9% | · | ·
CC1(C)N=C(N)NC(Nc2ccc(Br)cc2)=N1 | 16µM* | 20µM* | 7.9µM* | -1
COc1ccc(CNC(=O)CSc2nc3ccsc3c(=O)n2Cc2ccccc2Cl)cc1 | -3% | 3% | · | ·
CCCCN(CCCC)C(=O)c1c[nH]c2ccc(S(=O)(=O)Nc3cccc(Cl)c3C)cc2c1=O | -10% | -8% | · | ·
N#Cc1nc(-c2ccc(COc3ccc(Cl)cc3)o2)oc1N1CCC(C(N)=O)CC1 | -8% | ? | · | ·
COc1ccc(Cn2c(CNC(=O)Cc3ccc(OC)c(OC)c3)nc3cccnc32)cc1 | -1% | 10% | · | ·
O=S(=O)(Nc1cccc(-c2cn3cccnc3n2)c1)c1ccc(-c2ccccc2)cc1 | -10% | ? | 11µM* | 24
SMILES | Cruzain Triton | Cruzain noTriton | NS1 inh | Flu NS1 inh
O=C(NS(=O)(=O)c1ccc(F)cc1)O[C@@H]1C(=O)c2cc(Br)ccc2O[C@H]1c1ccc2c(c1)OCO2 | -1% | -9% | · | ·
Cc1ccc(OCC(=O)N/N=C2\CCOc3c(C)cccc32)cc1 | 1% | 4% | -3% | ·
O=C(c1cc(Br)ccc1O)c1cc(Br)ccc1O | 2% | 8% | -36% | ·
CCc1ccccc1NC(=O)CCCn1c(=O)c2cccn2c2ccccc21 | -24% | -27% | · | ·
CCOc1cc(/C=C2\N=C(C)OC2=O)cc(Br)c1OCC(=O)OC | 2% | -4% | ? | -35
CCOC(=O)c1ccccc1NC(=O)CSc1cn(CC(=O)N2CCCCC2)c2ccccc12 | -2% | -11% | · | ·
BrC/C=C/CBr | 1% | 0% | · | ·
Cc1cc(NC(=O)/C=C/c2cccc(Cl)c2)n(-c2nc3ccccc3[nH]2)n1 | -2% | -27% | 1.8µM* | 7
Cc1ccc(OCc2nnc(SCC(=O)Nc3nccs3)n2-c2ccccc2)cc1C | 3% | 6% | -4% | ·
CC(=O)N1[C@H](Cc2ccccc2)C=C[C@]1(C)C(=O)O | -1% | -7% | · | ·
